Screens: PubChem, National Center for Advancing Translational Sciences (NCATS)
Compounds with a hit are over-represented: about 9.2% of the library has one in this group of screens.
ELG1 genotoxic: inducers of genotoxicity in HEK293T ELG1-luciferase cells | AID 504466 | actives 1.3% (n = 330,000) | HEK293T ELG1-luciferase reporter, luminescence, 16 h | Potency, µM (titrated, usually from 46 µM), without a hit: at the top dose activity change, positive = activation, usual class: activators; further: % of control where 0% means no effect; nearly all actives have a fitted effect of over 60% in size
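Reporter readout depends on ELG1 protein level, which increases with genetic stress. After 16 hr compound exposure at 37 °C, luciferase activity was quantified using ONE-Glo.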
ELG1 DNA repair: inhibitors of ELG1-dependent DNA repair in HEK293T cells; HEK293T ELG1-luciferase reporter, luminescence, 16 h; DNA damage induced by 5-fluorouridine; Potency, µM (highest dose often 46.1 µM), inactives show top-dose activity change, negative = inhibition, hits mostly inhibitors; AID 504467; actives 2.3% (n = 330,000); further: on the % scale 0 is the no-effect control and ±100 the full control effect; nearly all actives have a fitted effect of over 55% in size
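Luminescence from the luciferase reporter, measured 30 min after ONE-Glo reagent at room temperature, was the read-out. Beforehand, 2,000 cells per well were exposed for 16 hr at 37 °C to 5-fluorouridine together with compound or vehicle.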
FLuc counter: firefly luciferase modulation, counter-screen for miR-21 project. P08659. purified FLuc, Km substrates, luminescence inhibition. Potency, µM (series often up to 57.5 µM), without a hit: top-dose activity change, negative = inhibition, usual class: inhibitors. actives 6.9% (n = 360,000);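 further: plate controls were vehicle for no effect and reference inhibitor for full effect; nearly all actives have a fitted effect of over 55% in size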
Target sequence (P08659 whole entry, looked up): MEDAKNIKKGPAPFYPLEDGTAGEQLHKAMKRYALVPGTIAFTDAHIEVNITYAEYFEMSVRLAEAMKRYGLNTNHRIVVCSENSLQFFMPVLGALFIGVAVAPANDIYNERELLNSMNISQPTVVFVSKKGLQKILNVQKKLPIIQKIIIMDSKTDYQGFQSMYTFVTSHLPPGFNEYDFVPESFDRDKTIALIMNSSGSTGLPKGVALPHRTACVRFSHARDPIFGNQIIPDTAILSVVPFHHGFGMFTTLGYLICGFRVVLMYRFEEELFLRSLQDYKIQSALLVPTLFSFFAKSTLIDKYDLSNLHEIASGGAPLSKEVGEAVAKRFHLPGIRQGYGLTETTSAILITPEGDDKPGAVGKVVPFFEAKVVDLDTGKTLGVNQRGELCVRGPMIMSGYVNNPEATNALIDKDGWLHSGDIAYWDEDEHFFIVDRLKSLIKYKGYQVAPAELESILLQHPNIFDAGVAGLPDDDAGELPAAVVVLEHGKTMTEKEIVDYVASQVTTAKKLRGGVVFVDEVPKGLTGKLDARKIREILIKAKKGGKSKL
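Purified P. pyralis luciferase (10nM final) with 10uM D-luciferin and 10uM ATP (Km levels) in 50mM Tris acetate pH 7.5, 10mM Mg acetate, 0.01% Tween-20, 0.05% BSA; qHTS 6-point titration, ~60 µM downward; luminescence read.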
SMN2 splice up: enhancers of SMN2 splice variant expression. HEK293 SMN2-luciferase splicing reporter, luminescence, 30-36 h. Potency, µM (series often up to 46.1 µM), for inactives: at the top dose activity change, positive = activation, actives largely listed as activators. actives 2.8% (n = 210,000). AID 1458; further: % of control where 0% means no effect; nearly all actives have a fitted effect of over 55% in size
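HEK293 cells carry an SMN2 minigene-luciferase reporter in which exon 7 inclusion puts luciferase in frame. Cells were seeded at 2000 cells/well, attached for 10-12 hours, then exposed to compounds for 30-36 hours at 37C before ONE-Glo luminescence.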
Rab9 promoter act: Rab9 promoter activation; Potency, µM (highest dose often 9.22 µM), without a hit: top-dose activation, negative = inhibition, usual class: activators; Huh7 Rab9 promoter-luciferase reporter, luminescence, 24 h; actives 2.8% (n = 320,000); further: % of control where 0% means no effect; nearly all actives have a fitted effect of over 60% in size
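Luminescence from Amplite-detected luciferase (10 minutes, ambient) reports Rab9 promoter activation. Before that, stable Rab9-luciferase Huh7 cells (1500/well, reduced-serum OP-MEM I plus 10% FBS) were exposed to compound for 24 hours at 37C.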
NPC1 promoter act: activates the NPC1 promoter; Potency, µM (top dose mostly 9.22 µM), for inactives: top-dose activation, usual class: activators; actives 2.4% (n = 320,000); AID 485313; Huh7 NPC1 promoter luciferase reporter, 24 h; further: % of control where 0% means no effect; nearly all actives have a fitted effect of over 60% in size
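Cells: Huh7 expressing luciferase under the NPC1 promoter, 1500/well. Seeded 2 h, compound added, incubated 24 h at 37 °C. Luciferase reagent, 10 min ambient, then luminescence.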
* = called active by the depositor; u = inconclusive; x = no result shown; [ ] = remark or other dose. The call rests on the fitted dose curve; in most records, active means well fitted curve in the direction sought with a large enough effect; inconclusive means small, poorly fitted or top-dose-only effect, or another doubt; inactive means no such curve, though single readings can be large; an effect the other way counts as inactive or inconclusive. Potency means the concentration at half of the fitted maximal effect.

SMILES	ELG1 genotoxic	ELG1 DNA repair	FLuc counter	SMN2 splice up	Rab9 promoter act	NPC1 promoter act
COc1ccc(N2CCN(C(=O)CSc3nnnn3-c3ccc4c(c3)OCCO4)CC2)cc1	-28%	23µM*	1%	-49%	-8%	-1%
CCOC(=O)N1CCN(c2ncnc3c2[nH]c2ccc(F)cc23)CC1	-14%	12µM*	-1%	-68%	-11%	-7%
COc1cc(=O)n(C)c2c(OCC3OC(C)(C)OC3(C)C)cccc12 (stereo not given)	-7%	23%	-17%	2%	6%	16%
Cc1csc(NC(=O)c2ccc(C)c([N+](=O)[O-])c2)n1	u	u	1.1µM*	3.5µM*	1.1µM*	2µM*
CC(=O)Nc1ccc(C2=NN(Cc3nnc(-c4ccccc4)o3)C(=O)SC2)cc1	-3%	16µM*	u	15%	9%	8%
CCCc1cc(C(=O)NCc2cccnc2)no1	6%	u	-2%	-3%	4%	-2%
COc1ccc(C2c3ccc(O)cc3Oc3ncn4nc(-c5cccnc5)nc4c32)cc1OC (stereo not given)	-2%	10µM*	-1%	x	-5%	-2%
COCCC(C(=O)Oc1c(C(C)(C)C)cc(C)cc1C(C)(C)C)c1ccccc1 (stereo not given)	1%	u	4%	x	1%	-3%
Cc1ccc(Cl)cc1N1CCN(C(=O)c2cc3c(=O)[nH]c4ccccc4c3n2C)CC1	-20%	u	1%	-69%	-43%	-28%
CCc1ccc(-c2nc(SCC(=O)c3c(N)n(C4CC4)c(=O)[nH]c3=O)n[nH]2)cc1	-1%	2%	2.1µM*	x	27%	14%
O=C(NC1CC1)c1sc2cc([N+](=O)[O-])ccc2c1Cl	1%	u	u	3%	12%	13%
CCOC(=O)C1CCN(C(=O)CNC(=O)c2nn(-c3ccc(OC)c(Cl)c3)c(=O)c3ccccc23)CC1	1%	15µM*	2.7µM*	x	21%	24%
Cc1noc(C)c1S(=O)(=O)N1CCCC(C(=O)c2cccc(OC(C)C)c2)C1 (stereo not given)	-8%	u	4%	x	-10%	-9%
OC(COc1ccc(OCc2ccccc2)cc1)CN1CCCCC1 (stereo not given)	16µM*	u	u	28%	u	30%
O=C(Nc1ccccc1C(=O)Nc1ccncc1)c1cccc([N+](=O)[O-])c1	u	u	0.095µM*	x	2.2µM*	2.8µM*
CCOC(=O)c1cc(C(=O)OCC)c(=O)[nH]c1SCc1ccccc1	-4%	-12%	0%	x	6%	-5%
CC(C)Cn1nc(NS(=O)(=O)c2cccc3nonc23)c2cc3ccccc3nc21	-3%	-3%	u	x	-4%	-3%
O=C(Nc1ccc(Cl)c([N+](=O)[O-])c1)Nc1nc2ccccc2s1	-5%	u	u	x	17%	18%
Cc1ccc(NC(=O)CCSCCC(=O)Nc2ccc(C)c(C)c2)cc1C	0%	-4%	17µM*	-1%	-4%	-1%
COc1cc(Nc2cccc[n+]2C)cc(OC)c1OC	-2%	12%	-2%	x	2%	1%
Cc1onc(-c2ccccc2)c1C(=O)NC(=S)NNC(=O)c1cccnc1	-2%	-11%	1%	39%	-3%	-3%
Cc1ccc(C(=O)Nc2ccc(N3CCOCC3)cc2)cc1	21µM*	u	12µM*	x	4µM*	2.8µM*
O=C(O)c1ccccc1SCc1cn2cc(Cl)ccc2n1	u	u	11µM*	u	3.2µM*	u
COc1ccc(-n2nc(C(=O)NCC(=O)NC(C)C)c3ccccc3c2=O)cc1Cl	-6%	u	-3%	x	3%	-2%
COc1cccc(C(=O)NC2CCCc3c2cnn3-c2ccc(C)c(C)c2)c1OC (stereo not given)	-10%	-14%	1%	x	-2%	0%
SMILES	ELG1 genotoxic	ELG1 DNA repair	FLuc counter	SMN2 splice up	Rab9 promoter act	NPC1 promoter act
CC(=O)c1cccc(NC(=O)c2ccc(N(Cc3ccc(C)cc3)S(C)(=O)=O)cc2)c1	-26%	u	8%	-15%	-3%	0%
COc1ccc2cc([C@H](C)C(=O)N(C)Cc3ccccc3N3CCCC3)ccc2c1	-1%	u	2%	x	3%	-1%
Oc1ccc(/C=N/Nc2ccc3ccccc3c2)c(O)c1	19%	u	19µM*	7%	1%	9%
COc1ccccc1-c1cc(C(=O)N/N=C\c2cnn(C)c2C)c2ccccc2n1	-1%	u	-1%	-11%	-8%	1%
CCOc1ccc(NC(=O)CNc2ccc(C)cc2Cl)cc1	2%	-8%	9.5µM*	-8%	-5%	-1%
Cc1cc(SCC(=O)NCc2ccc(F)cc2)nc(=O)[nH]1	x	x	-3%	x	x	x
N#Cc1cn(Cc2ccncc2)c(=O)[nH]c1=O	1%	-5%	0%	1%	-4%	0%
Cc1ccc2nc3c(cc2c1)c(NC(=O)c1ccccn1)nn3CC(C)C	-9%	23µM*	u	9%	-2%	2%
CC(C)CN1CCN(Cc2ccc3ncccc3c2)CC1CCO (stereo not given)	1%	1%	3%	x	-5%	-2%
CC(C)Nc1nc2nonc2nc1Nc1ccccc1	-8%	16µM*	2%	x	-8%	2%
Cc1cc2nc([C@H](C)C(=O)c3ccc(Cl)cc3)c(=O)[nH]c2cc1C	x	x	x	3.5µM*	x	x
COc1cc(OC)cc(-c2c(-c3cccs3)c3cc(-c4ccc(C(N)=O)cc4)ccc3n2C)c1	u	20%	x	x	x	x
Cc1ccc2c(Cl)c(C(=O)N/N=C/c3cccn3C)sc2c1	u	u	u	13µM*	u	15%
Cn1cc(Cl)c(C(=O)OCC(=O)Nc2cccc(Cl)c2)n1	-2%	11%	2%	x	-2%	-4%
CCN1C(=O)[C@@H]2[C@@H](c3ccc(-c4ccc(F)cc4)c(OC)c3)N3CCCC[C@@]3(C(=O)OC)[C@@H]2C1=O	-3%	u	0%	x	-5%	-1%
O=C1/C(=C/c2cccnc2)Oc2cc(OS(=O)(=O)c3ccc(Cl)cc3)ccc21	3%	15µM*	-3%	-62%	0%	4%
Cc1cccc(NC(=O)c2ccc3c(c2)OCCO3)n1	u	u	9.5µM*	x	1.3µM*	1.4µM*
CCOC(=O)N1CCC(=NNc2nc3ccccc3s2)CC1	u	u	3.4µM*	x	4µM*	2.5µM*
COc1cc(C2CC(c3ccccc3)=NN2c2ccccc2)ccc1OCC(=O)O (stereo not given)	7%	7%	15µM*	x	1%	0%
COCCNC(=O)CCCN1C(=O)CCn2nc(-c3cccn3C)cc21	x	x	-2%	x	x	x
CCOC(=O)/C(C#N)=C/Nc1ccccc1OC	u	u	6.7µM*	u	2.2µM*	3.2µM*
Cc1oc2c(c1C(=O)O)C(=O)c1ccccc1C2=O	-3%	8.2µM*	-6%	-13%	u	14%
COc1cccc(C(=O)NC(=O)Nc2cc(C)on2)c1	u	u	u	11µM*	1.6µM*	u
